Experimental data reported in ChEMBL document CHEMBL3433997, “St. Jude Leishmania screening dataset” (2016).

These compounds were tested against Solute carrier family 2, facilitated glucose transporter member 1 (Homo sapiens) (UniProt P11166) (assay: ST_JUDE_LEISH: Cytotoxicity at 2uM final concentration against transgenic Leishmania Mexicana promastigotes LmGLUT1 that are glucose transport deficient and complemented with the human glucose transporter GLUT1. Activity is measured by DNA content using SYBR green in vitro).
Chain of Solute carrier family 2, facilitated glucose transporter member 1 (Homo sapiens) (P11166 whole entry): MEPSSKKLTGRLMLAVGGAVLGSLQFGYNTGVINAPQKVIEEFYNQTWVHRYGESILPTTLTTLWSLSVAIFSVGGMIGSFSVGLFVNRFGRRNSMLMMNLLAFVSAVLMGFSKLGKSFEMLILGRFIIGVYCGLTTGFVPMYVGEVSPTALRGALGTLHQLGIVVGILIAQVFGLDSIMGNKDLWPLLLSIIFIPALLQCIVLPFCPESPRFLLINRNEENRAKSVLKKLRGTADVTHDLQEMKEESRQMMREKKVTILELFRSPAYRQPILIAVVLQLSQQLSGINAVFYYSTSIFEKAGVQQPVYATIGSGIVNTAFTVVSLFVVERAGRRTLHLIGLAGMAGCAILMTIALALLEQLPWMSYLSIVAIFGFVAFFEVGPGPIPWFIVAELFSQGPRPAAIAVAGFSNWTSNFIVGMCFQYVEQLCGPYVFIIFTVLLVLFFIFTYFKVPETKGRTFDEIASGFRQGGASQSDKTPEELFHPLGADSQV
Assay type: functional

| SMILES | inhibition [%] |
| --- | --- |
| O=C(C=Cc1ccc(Cl)c(Cl)c1)NCCCCCN1CCCC(CCCNC(=O)c2cccs2)C1 (stereo not given) | 6.06 |
| CC(=O)Nc1ccc(CN2CCN(C(c3ccc(F)cc3)c3ccc(F)cc3)CC2)cc1 | 5.18 |
| Cc1ccc(N2C(N)=NC(N)=NC2(C)C)cc1Cl | 11.4 |
| N#Cc1ccc(N(CCOc2ccc3c(c2)CCC(=O)N3)Cc2ccccc2C(F)(F)F)cc1C(F)(F)F | 7.14 |
| c1cc(CNCC2CCCO2)cc(-c2csc(-c3nc4ccccc4[nH]3)c2)c1 (stereo not given) | -1.5 |
| COc1ccc2ncc(F)c(CCN3CC(O)C(CNCc4ccc5ccccc5c4)C3)c2n1 (stereo not given) | 15.5 |
| CCN1CCc2nc3ccccc3c(C(=O)Nc3ccc(C#N)cc3)c2C1 | -0.12 |
| Cc1cc(N[C@@H](CC(C)C)C(=O)NCc2cccc(F)c2)nc(NCCc2ccccc2)n1 | 3.97 |
| Cc1cccc2nc(-c3cccc(-c4ccc(NC(=O)C(C)C(=O)NC(C)C)cc4)c3)[nH]c12 (stereo not given) | 0.75 |
| O=C(c1cc(C(=O)Nc2ccccc2)c(=O)n(-c2ccccc2)c1)c1cc(Cl)ccc1O | 3.8 |
| O=C(Nc1nc2cc(S(=O)(=O)NCc3ccc(Cl)c(Cl)c3)ccc2n1CCCN1CCCC1)c1ccc(Cl)cc1 | 1.48 |
| COc1ccc(-c2cc(NCc3ccc(-n4ccnc4)cc3)nc(Nc3ccccc3)n2)cc1 | 2.37 |
| CCCn1c(O)nnc1SCC(=O)Nc1cc(Cl)ccc1Cl | -1.37 |
| CCCC(C)c1cnc2nc(N)nc(N)c2c1C (stereo not given) | 3.61 |
| O=C(NC(Nc1ccc([N+](=O)[O-])cc1)C(Cl)(Cl)Cl)c1ccc(Cl)cc1 (stereo not given) | 0.96 |
| COc1cc2nc(N3CCN(C(=O)c4ccco4)CC3)nc(NCc3ccccc3)c2cc1OC | 14.9 |
| CCCCc1cc(NC2CCN(C)CC2)nc(Nc2ccccc2)n1 | 10.5 |
| CCCCCCCCc1c(C)[nH]c(C)c(Cl)c1=O | 0.5 |
| COc1ccc(CCNCCCCNCCc2ccc(OC)c3ccccc23)c2ccccc12 | 64.4 |
| CN(c1ccccc1)S(=O)(=O)c1cccc(NC(=O)c2ccc(-n3ccnc3)c([N+](=O)[O-])c2)c1 | 2.91 |

| SMILES | inhibition [%] |
| --- | --- |
| CC(=O)Nc1ccc(CN(Cc2ccc(F)cc2)Cc2ccc3c(c2)OCO3)cc1 | 2.71 |
| CCOc1cc(C=NNc2nc(C)cc(-n3nc(C)cc3C)n2)ccc1O | 1.32 |
| O=C(O)C[C@H](NC(=O)c1cc(-c2ccc3c(c2)OCO3)no1)C(=O)O.O=C(O)C[C@H](NC(=O)c1conc1-c1ccc2c(c1)OCO2)C(=O)O | -1.58 |
| O=S(=O)(Nc1ccc2nccc(N3CCNCC3)c2c1)c1ccc2oc3ccccc3c2c1 | 4.08 |
| Cc1cc(N[C@@H](Cc2ccccc2)C(=O)NCc2cccc(F)c2)nc(NCCOc2ccccc2)n1 | 4.2 |
| CC(=NNC(=N)N)c1ccc2c(ccc3ccccc32)c1 | 2.47 |
| O=C1C(c2ccccc2)=C(Nc2ccc([N+](=O)[O-])cc2)c2ccccc21 | 6.69 |
| CN1CCN(c2cccc(-c3nnc(-c4ccc(OCC(=O)NCc5cccc(C(F)(F)F)c5)c([N+](=O)[O-])c4)o3)c2)CC1 | 8.88 |
| COc1ccc(C(=O)Nc2nonc2-c2ccc(OC)c(OC)c2)cc1Cl | -0.82 |
| CNCCNCc1ccc(-c2ccc(-c3nc4cc(F)ccc4[nH]3)cc2)cc1 | 0.55 |
| CC(C)CNCc1ccc(-c2cccc(CN(CCN(C)C)C(=O)NCCc3ccccc3)c2)cc1 | -0.22 |
| N#Cc1ccc2[nH]c(-c3cc(-c4cccc(F)c4)cnc3N)nc2c1 | 6.56 |
| CCN(CC)CCN(Cc1ccc(-c2ccc(Cl)s2)cc1)C(=O)Cn1c(CCc2cccc(F)c2F)nc(=O)c2ccccc21 | 3.75 |
| Nc1ncc(-c2ccc3ncccc3c2)c(N)n1 | 0.18 |
| Cc1ccc(Oc2ccc(NC(=O)CNc3ccccc3N3CCCC3=O)cc2)cc1 | 6 |
| Cc1nn(CC(C)C)c2sc(C(=O)Nc3nc(-c4ccccn4)cs3)cc12 | 3.49 |
| Cc1ccc2nc(-c3ccc(C(=O)NC4CCN(Cc5ccccc5)CC4)cc3)[nH]c2c1C | 11.5 |
| CCNc1cc(C(=O)N[C@@H](Cc2cc(F)cc(F)c2)[C@H](O)CNCc2cccc(C(F)(F)F)c2)cc(N2CCCCS2(=O)=O)c1 | -0.07 |
| O=C(Cc1c[nH]cn1)Nc1cccc(-c2ccc(-c3nc4cc(F)ccc4[nH]3)s2)c1 | 3.94 |
| CN1CCN(c2ccnc3ccc(NC(=O)Nc4ccc5c(c4)CCCC5=O)cc23)CC1 | 0.37 |

The compounds below were run against Hexose transporter 1 (Plasmodium falciparum) (UniProt O97467) (assay: ST_JUDE_LEISH: Cytotoxicity at 2uM final concentration against transgenic Leishmania Mexicana promastigotes LmPfHT that are glucose transport deficient and complemented with the Plasmodium falciparum hexose transporter. Activity is measured by DNA content using SYBR green in vitro).
Assay type: functional

| SMILES | inhibition [%] |
| --- | --- |
| O=C(C=Cc1ccc(Cl)c(Cl)c1)NCCCCCN1CCCC(CCCNC(=O)c2cccs2)C1 (stereo not given) | 3.58 |
| CC(=O)Nc1ccc(CN2CCN(C(c3ccc(F)cc3)c3ccc(F)cc3)CC2)cc1 | 3.45 |
| Cc1ccc(N2C(N)=NC(N)=NC2(C)C)cc1Cl | 8.8 |
| N#Cc1ccc(N(CCOc2ccc3c(c2)CCC(=O)N3)Cc2ccccc2C(F)(F)F)cc1C(F)(F)F | 4.94 |
| c1cc(CNCC2CCCO2)cc(-c2csc(-c3nc4ccccc4[nH]3)c2)c1 (stereo not given) | 2.45 |
| COc1ccc2ncc(F)c(CCN3CC(O)C(CNCc4ccc5ccccc5c4)C3)c2n1 (stereo not given) | 16.6 |
| CCN1CCc2nc3ccccc3c(C(=O)Nc3ccc(C#N)cc3)c2C1 | 3.74 |
| Cc1cc(N[C@@H](CC(C)C)C(=O)NCc2cccc(F)c2)nc(NCCc2ccccc2)n1 | 4.78 |
| Cc1cccc2nc(-c3cccc(-c4ccc(NC(=O)C(C)C(=O)NC(C)C)cc4)c3)[nH]c12 (stereo not given) | 2.05 |
| O=C(c1cc(C(=O)Nc2ccccc2)c(=O)n(-c2ccccc2)c1)c1cc(Cl)ccc1O | 3.56 |
| O=C(Nc1nc2cc(S(=O)(=O)NCc3ccc(Cl)c(Cl)c3)ccc2n1CCCN1CCCC1)c1ccc(Cl)cc1 | 1.6 |
| COc1ccc(-c2cc(NCc3ccc(-n4ccnc4)cc3)nc(Nc3ccccc3)n2)cc1 | 0.85 |
| CCCn1c(O)nnc1SCC(=O)Nc1cc(Cl)ccc1Cl | -0.49 |
| CCCC(C)c1cnc2nc(N)nc(N)c2c1C (stereo not given) | 4.91 |
| O=C(NC(Nc1ccc([N+](=O)[O-])cc1)C(Cl)(Cl)Cl)c1ccc(Cl)cc1 (stereo not given) | -3.03 |
| COc1cc2nc(N3CCN(C(=O)c4ccco4)CC3)nc(NCc3ccccc3)c2cc1OC | 15.2 |
| CCCCc1cc(NC2CCN(C)CC2)nc(Nc2ccccc2)n1 | 8.07 |
| CCCCCCCCc1c(C)[nH]c(C)c(Cl)c1=O | 0.28 |
| COc1ccc(CCNCCCCNCCc2ccc(OC)c3ccccc23)c2ccccc12 | 55.5 |
| CN(c1ccccc1)S(=O)(=O)c1cccc(NC(=O)c2ccc(-n3ccnc3)c([N+](=O)[O-])c2)c1 | 3.61 |

| SMILES | inhibition [%] |
| --- | --- |
| CC(=O)Nc1ccc(CN(Cc2ccc(F)cc2)Cc2ccc3c(c2)OCO3)cc1 | 1.82 |
| CCOc1cc(C=NNc2nc(C)cc(-n3nc(C)cc3C)n2)ccc1O | -0.22 |
| O=C(O)C[C@H](NC(=O)c1cc(-c2ccc3c(c2)OCO3)no1)C(=O)O.O=C(O)C[C@H](NC(=O)c1conc1-c1ccc2c(c1)OCO2)C(=O)O | -1.07 |
| O=S(=O)(Nc1ccc2nccc(N3CCNCC3)c2c1)c1ccc2oc3ccccc3c2c1 | 6.5 |
| Cc1cc(N[C@@H](Cc2ccccc2)C(=O)NCc2cccc(F)c2)nc(NCCOc2ccccc2)n1 | -1.41 |
| CC(=NNC(=N)N)c1ccc2c(ccc3ccccc32)c1 | 1.59 |
| O=C1C(c2ccccc2)=C(Nc2ccc([N+](=O)[O-])cc2)c2ccccc21 | 9.53 |
| CN1CCN(c2cccc(-c3nnc(-c4ccc(OCC(=O)NCc5cccc(C(F)(F)F)c5)c([N+](=O)[O-])c4)o3)c2)CC1 | 8.11 |
| COc1ccc(C(=O)Nc2nonc2-c2ccc(OC)c(OC)c2)cc1Cl | -0.18 |
| CNCCNCc1ccc(-c2ccc(-c3nc4cc(F)ccc4[nH]3)cc2)cc1 | 0.64 |
| CC(C)CNCc1ccc(-c2cccc(CN(CCN(C)C)C(=O)NCCc3ccccc3)c2)cc1 | 1.83 |
| N#Cc1ccc2[nH]c(-c3cc(-c4cccc(F)c4)cnc3N)nc2c1 | 7.71 |
| CCN(CC)CCN(Cc1ccc(-c2ccc(Cl)s2)cc1)C(=O)Cn1c(CCc2cccc(F)c2F)nc(=O)c2ccccc21 | 3.7 |
| Nc1ncc(-c2ccc3ncccc3c2)c(N)n1 | 0.97 |
| Cc1ccc(Oc2ccc(NC(=O)CNc3ccccc3N3CCCC3=O)cc2)cc1 | 6.14 |
| Cc1nn(CC(C)C)c2sc(C(=O)Nc3nc(-c4ccccn4)cs3)cc12 | 3.41 |
| Cc1ccc2nc(-c3ccc(C(=O)NC4CCN(Cc5ccccc5)CC4)cc3)[nH]c2c1C | 7.69 |
| CCNc1cc(C(=O)N[C@@H](Cc2cc(F)cc(F)c2)[C@H](O)CNCc2cccc(C(F)(F)F)c2)cc(N2CCCCS2(=O)=O)c1 | -0.7 |
| O=C(Cc1c[nH]cn1)Nc1cccc(-c2ccc(-c3nc4cc(F)ccc4[nH]3)s2)c1 | 6.17 |
| CN1CCN(c2ccnc3ccc(NC(=O)Nc4ccc5c(c4)CCCC5=O)cc23)CC1 | 1.11 |
